According to article PMC4081100, “A DNA-binding-site landscape and regulatory network analysis for NAC transcription factors in Arabidopsis thaliana”:

Experiments:
Assay in all cases: universal protein binding microarray (PBM); transcription factors of Arabidopsis thaliana; high values mean tight binding
Settings in all cases: protein: recombinant; tags: GST; chain copies: 2; dsDNA, one strand shown
[1] = molecular target: T1, GST-ANAC092(1-176) (Arabidopsis thaliana, UniProt Q9FKA0 1-176)
T1 sequence: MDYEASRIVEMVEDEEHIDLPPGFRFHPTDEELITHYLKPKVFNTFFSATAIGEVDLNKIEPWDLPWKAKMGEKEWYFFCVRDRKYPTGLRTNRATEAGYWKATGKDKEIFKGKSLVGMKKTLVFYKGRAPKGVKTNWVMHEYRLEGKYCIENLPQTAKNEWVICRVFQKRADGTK
Outline: (§1)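 Protein amounts were determined by A280 or anti-GST western blot after glutathione–Sepharose 4B purification of GST-tagged proteins induced in cells, with zinc acetate included for zinc-finger proteins. Duplicate runs at 200 to 500 nM final were done on custom all-10-mer Agilent 4 × 180K arrays made double-stranded by primer extension. The normalised enrichment score (E-score) over gapped and ungapped 8-mers is the measure of binding.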

[2] = molecular target: T2, GST-ANAC019 NAC domain (Arabidopsis thaliana, UniProt Q9C932 14-162)
T2 sequence: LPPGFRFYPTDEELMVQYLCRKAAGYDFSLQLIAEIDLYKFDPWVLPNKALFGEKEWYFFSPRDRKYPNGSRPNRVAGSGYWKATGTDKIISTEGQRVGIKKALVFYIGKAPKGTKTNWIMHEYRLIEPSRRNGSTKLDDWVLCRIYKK
Outline: as §1

[3] = molecular target: T3, GST-ANAC055(1-171) (Arabidopsis thaliana, UniProt Q9LDY8 1-171)
T3 sequence: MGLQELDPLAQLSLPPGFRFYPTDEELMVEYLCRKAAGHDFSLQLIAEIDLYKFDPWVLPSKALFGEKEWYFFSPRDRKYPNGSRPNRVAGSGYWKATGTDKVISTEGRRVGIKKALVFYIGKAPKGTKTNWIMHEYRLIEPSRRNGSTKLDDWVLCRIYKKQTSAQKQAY
Outline: as §1

[4] = molecular target: T4, GST-ATAF1 NAC domain (Arabidopsis thaliana, UniProt Q39013 7-158)
T4 sequence: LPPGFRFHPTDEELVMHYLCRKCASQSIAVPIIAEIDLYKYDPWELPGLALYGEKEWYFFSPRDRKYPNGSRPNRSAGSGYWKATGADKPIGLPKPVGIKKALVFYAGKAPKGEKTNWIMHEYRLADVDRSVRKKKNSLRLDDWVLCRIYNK
Outline: as §1

[5] = molecular target: T5, GST-ANAC092(1-285) full length (Arabidopsis thaliana, UniProt Q9FKA0 1-285)
T5 sequence: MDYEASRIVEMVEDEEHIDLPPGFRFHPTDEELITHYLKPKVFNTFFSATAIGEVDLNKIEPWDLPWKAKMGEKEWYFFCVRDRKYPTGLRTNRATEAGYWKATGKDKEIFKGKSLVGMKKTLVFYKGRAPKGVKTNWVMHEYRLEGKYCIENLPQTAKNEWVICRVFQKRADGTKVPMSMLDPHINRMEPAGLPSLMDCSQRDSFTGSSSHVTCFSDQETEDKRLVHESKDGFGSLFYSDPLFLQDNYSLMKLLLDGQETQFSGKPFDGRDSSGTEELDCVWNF
Outline: as §1

[6] = molecular target: T6, GST-NAP(1-166) (Arabidopsis thaliana, UniProt O49255 1-166)
T6 sequence: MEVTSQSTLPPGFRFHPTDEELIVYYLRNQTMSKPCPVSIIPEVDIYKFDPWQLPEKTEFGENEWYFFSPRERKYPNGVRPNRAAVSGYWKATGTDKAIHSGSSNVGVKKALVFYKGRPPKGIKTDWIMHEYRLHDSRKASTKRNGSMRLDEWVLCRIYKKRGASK
Outline: as §1

[7] = molecular target: T7, GST-NST2(1-184) (Arabidopsis thaliana, UniProt Q9M274 1-184)
T7 sequence: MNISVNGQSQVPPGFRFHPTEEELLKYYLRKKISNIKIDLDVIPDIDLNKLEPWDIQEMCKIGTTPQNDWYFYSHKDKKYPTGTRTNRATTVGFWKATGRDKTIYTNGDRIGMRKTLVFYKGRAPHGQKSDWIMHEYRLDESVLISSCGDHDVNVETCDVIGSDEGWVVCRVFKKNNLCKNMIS
Outline: as §1

[8] = molecular target: T8, GST-SND1(1-203) (Arabidopsis thaliana, UniProt Q9LPI7 1-203)
T8 sequence: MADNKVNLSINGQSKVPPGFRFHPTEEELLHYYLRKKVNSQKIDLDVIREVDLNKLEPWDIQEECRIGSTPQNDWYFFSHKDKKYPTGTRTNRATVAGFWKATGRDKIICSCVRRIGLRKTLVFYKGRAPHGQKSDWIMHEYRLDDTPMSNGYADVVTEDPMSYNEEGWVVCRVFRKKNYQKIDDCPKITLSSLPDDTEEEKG
Outline: as §1

[9] = molecular target: T9, GST-VND3 NAC domain (Arabidopsis thaliana, UniProt Q9FH59 12-162)
T9 sequence: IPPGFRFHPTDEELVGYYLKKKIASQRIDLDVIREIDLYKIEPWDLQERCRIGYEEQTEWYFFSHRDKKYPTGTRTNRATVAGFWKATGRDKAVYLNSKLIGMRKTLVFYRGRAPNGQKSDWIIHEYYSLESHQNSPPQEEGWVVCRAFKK
Outline: as §1

[10] = molecular target: T10, GST-VND7 NAC domain (Arabidopsis thaliana, UniProt Q9C8W9 9-158)
T10 sequence: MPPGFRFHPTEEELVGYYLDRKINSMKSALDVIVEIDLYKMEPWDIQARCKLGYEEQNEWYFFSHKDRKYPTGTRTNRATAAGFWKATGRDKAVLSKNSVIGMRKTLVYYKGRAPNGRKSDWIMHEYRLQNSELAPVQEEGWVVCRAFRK
Outline: as §1

Sequence | binding signal [1] | binding signal [2] | binding signal [3] | binding signal [4] | binding signal [5] | binding signal [6] | binding signal [7] | binding signal [8] | binding signal [9] | binding signal [10]
ACGCAATC | 0.48 E-score | 0.285 E-score | 0.343 E-score | 0.298 E-score | 0.485 E-score | 0.386 E-score | 0.384 E-score | 0.474 E-score | 0.355 E-score | 0.38 E-score
CGCACGCA | 0.401 E-score | 0.291 E-score | 0.241 E-score | 0.0589 E-score | 0.42 E-score | 0.291 E-score | 0.213 E-score | 0.229 E-score | 0.213 E-score | 0.232 E-score
GCGTGTAC | 0.403 E-score | 0.19 E-score | 0.196 E-score | 0.19 E-score | 0.434 E-score | 0.261 E-score | 0.195 E-score | 0.191 E-score | 0.197 E-score | 0.193 E-score
ACACGTAA | 0.481 E-score | 0.477 E-score | 0.469 E-score | 0.439 E-score | 0.481 E-score | 0.465 E-score | 0.316 E-score | 0.288 E-score | 0.461 E-score | 0.476 E-score
GGACGCAA | 0.411 E-score | 0.155 E-score | 0.0669 E-score | 0.0919 E-score | 0.437 E-score | 0.303 E-score | 0.107 E-score | 0.25 E-score | 0.0908 E-score | 0.0578 E-score
TATACGCA | 0.311 E-score | 0.232 E-score | 0.32 E-score | 0.231 E-score | 0.4 E-score | 0.25 E-score | 0.243 E-score | 0.298 E-score | 0.29 E-score | 0.102 E-score
ACGCCAAC | 0.404 E-score | 0.116 E-score | 0.175 E-score | 0.159 E-score | 0.436 E-score | 0.0544 E-score | 0.227 E-score | 0.379 E-score | 0.0688 E-score | 0.118 E-score
GCACGCAA | 0.492 E-score | 0.458 E-score | 0.396 E-score | 0.277 E-score | 0.493 E-score | 0.423 E-score | 0.405 E-score | 0.456 E-score | 0.438 E-score | 0.431 E-score
ACACGCAT | 0.462 E-score | 0.346 E-score | 0.335 E-score | 0.292 E-score | 0.468 E-score | 0.332 E-score | 0.242 E-score | 0.295 E-score | 0.351 E-score | 0.33 E-score
ACGGCACC | 0.406 E-score | 0.425 E-score | 0.358 E-score | 0.375 E-score | 0.452 E-score | 0.381 E-score | 0.0937 E-score | 0.237 E-score | 0.318 E-score | 0.333 E-score
ACGGCAAC | 0.401 E-score | 0.386 E-score | 0.375 E-score | 0.288 E-score | 0.42 E-score | 0.264 E-score | 0.264 E-score | 0.246 E-score | 0.326 E-score | 0.331 E-score
ACGTACGC | 0.212 E-score | 0.202 E-score | 0.16 E-score | 0.26 E-score | 0.402 E-score | 0.274 E-score | 0.193 E-score | 0.253 E-score | 0.252 E-score | 0.209 E-score
ACGGAACA | 0.224 E-score | 0.418 E-score | 0.418 E-score | 0.304 E-score | 0.289 E-score | 0.336 E-score | 0.166 E-score | 0.217 E-score | 0.352 E-score | 0.409 E-score
GCGTACGC | 0.402 E-score | 0.287 E-score | 0.265 E-score | 0.16 E-score | 0.418 E-score | 0.226 E-score | 0.251 E-score | 0.288 E-score | 0.0861 E-score | 0.346 E-score
ACGCTAAC | 0.43 E-score | 0.143 E-score | 0.0694 E-score | 0.142 E-score | 0.457 E-score | 0.0585 E-score | 0.289 E-score | 0.454 E-score | 0.127 E-score | 0.113 E-score
